Screening data (PubChem BioAssay)
LDHA inh – LDHA (human) enzyme inhibition | purified LDHA, NADH/diaphorase-resazurin fluorescence; hits give low values | P00338 | AID 1347041 | activity change, % (values are at about 110 or 230 µM) | 480,000 compounds, 0.15% hits; in the data active means activity change below about -30%; inconclusive means mostly about -25% to -30%;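 further: plate controls were DMSO wells for no effect and wells without enzyme for full effect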
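Resorufin fluorescence (ex540/em590), read at 0 and 20 min after diaphorase/resazurin addition, reports the NADH left after a 5 min room-temperature reaction of 2 nM human LDH5 with 0.06 mM NADH and 0.2 mM pyruvate.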
DRD3 antagonist – D3 dopamine receptor (human) antagonism; P35462; D3R cells, DiscoveRx beta-arrestin luminescence, antagonist mode; hits give low values; max response, negative = inhibition, %; 360,000 compounds, 2.5% hits; AID 652054; in the data active means max response below about -50%; inconclusive means no clear call, values can overlap the other calls; further: on the % scale 0 is the no-effect control and ±100 the full control effect
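Cells plated overnight at 1500 cells/well, then exposed to library compounds with dopamine controls for 90 minutes at 37 degrees C. DiscoveRx reagent added for 30–60 minutes at room temperature; luminescence read, quantitative HTS format.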
D3 ag – agonists of human D3 dopamine receptor. 410,000 compounds, 0.58% hits. P35462. D3R DiscoveRx beta-arrestin cells, luminescence, 90 min. max activation, %. AID 652048; in the data active means max activation above about 30%; further: 0% is about no effect
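Agonist-mode cell screen: cells plated at 1500/well and incubated overnight at 37 °C, then exposed to library compounds for 90 min at 37 °C. Detection reagent was added for 30–60 min at room temperature, and luminescence was read.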
PI4K2A block – blocks human PI4K2A kinase activity; Q9BTU6; purified PI4K2A, ADP-Glo luminescence, 1 h; hits give low values; AID 1346378; activity change, negative = inhibition, % at 76.9 µM; 420,000 compounds, 0.13% hits; in the data active means activity change below about -50%; inconclusive means mostly about -30% to -49%;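 further: -100% = wells without enzyme as full effect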
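In this quantitative HTS, ADP production by PI4K2A was quantified luminescently after 1 h at ambient temperature; 100 microM adenosine served as plate-quality control.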
PI5P4K alpha inh – blocks human PI5P4K alpha kinase activity; AID 652105; max response, %; PI5P4Kalpha enzyme, ADP-Glo luminescence, 60 min; hits give low values; P48426; 330,000 compounds, 1.2% hits; active means max response of -50% or lower; inconclusive means between -30% and -50%; inactive means -30% or higher; further: value at the top dose of about 77 µM; on the % scale 0 is the no-effect control and ±100 the full control effect
Target sequence (P48426 whole entry, looked up): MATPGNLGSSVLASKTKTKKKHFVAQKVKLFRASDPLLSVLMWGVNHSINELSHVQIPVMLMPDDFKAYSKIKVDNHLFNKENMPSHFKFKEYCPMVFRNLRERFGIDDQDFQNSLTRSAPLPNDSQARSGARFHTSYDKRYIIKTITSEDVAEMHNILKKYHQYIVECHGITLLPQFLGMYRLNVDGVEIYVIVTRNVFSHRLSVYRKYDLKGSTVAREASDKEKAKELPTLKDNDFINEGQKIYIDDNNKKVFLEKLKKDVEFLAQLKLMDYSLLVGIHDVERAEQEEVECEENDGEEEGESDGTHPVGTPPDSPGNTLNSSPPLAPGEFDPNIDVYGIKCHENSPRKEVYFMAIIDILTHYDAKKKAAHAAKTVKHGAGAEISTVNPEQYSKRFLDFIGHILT
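Luminescence from ADP-Glo served as readout of PI5P4Kalpha activity in a qHTS format. Reaction: enzyme, substrate, compound, ATP at 5 microM final, 60 min at RT.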
* hit, by the source's call; ? = inconclusive; · = no result given. This is a sample that favours compounds with a hit; in the whole collection about 3.3% have one here.

SMILES	LDHA inh	DRD3 antagonist	D3 ag	PI4K2A block	PI5P4K alpha inh
CCOC(=O)c1ccc(Nc2cc(C)nc(-c3ccccc3O)n2)cc1	-1.1	48.8	68.3*	-2.0	·
CCCCC(O)CN1CCC(c2ccccc2)CC1 (stereo not given)	-3.6	-57.3*	1.9	4.2	0.0
CC(NC(=O)c1ccc(CN2CCCCC2)cc1)c1cccc(C(F)(F)F)c1 (stereo not given)	3.9	·	·	·	·
Cc1ccc(S(=O)(=O)Nc2nc3ccccc3nc2N2CCN(c3ccccc3)CC2)cc1	-0.2	·	·	·	·
Cc1ccc(NC(=O)c2n[nH]c(=O)c3ccccc23)cc1F	-1.3	·	·	·	·
O=C(O)c1cc(NCc2cccc(OCc3ccccc3)c2)ccc1N1CCOCC1	11.2	·	·	·	·
COc1ccc(Cl)cc1NS(=O)(=O)c1cccc(C(=O)NCC(c2ccco2)N(C)C)c1 (stereo not given)	2.0	-81.8*	-12.5	4.6	5.5
N#Cc1cn(CC(=O)Nc2cc(F)cc(F)c2)c2ccccc12	0.2	·	·	·	·
Nn1c(SCC(=O)NC2CCCCC2)nnc1C1CC1	-1.3	-62.5*	-6.6	5.6	0.1
CC(CCc1ccc(O)cc1)NCCc1ccc(O)c(O)c1 (stereo not given)	-5.0	7.9	108.0*	-1.0	2.9
CSc1ccc(/C=C/c2nc3ccccc3n2S(=O)(=O)c2ccc(Br)cc2)cc1	-4.9	·	-9.9	?	·
COc1cc([N+](=O)[O-])ccc1NC(=O)CN(C)C	-0.1	-14.0	1.6	-2.5	·
CC(CCc1ccccc1)NCC(O)COc1ccccc1 (stereo not given)	-1.7	-64.5*	-3.0	-4.5	9.1
Cc1ccc(C(c2nnnn2CCC(C)C)N2CCN(C)CC2)cc1 (stereo not given)	1.0	-67.0*	-0.6	-1.2	3.4
N#C/C(=C\c1ccc([N+](=O)[O-])o1)C(=O)Nc1ccc(F)cc1	23.6	1.3	5.3	-17.5	-84.1*
Cc1ccc(SCCN2CCN(C)CC2)cc1	-0.9	-3.1	-0.4	-0.9	-2.2
O=C(CN1CCN(c2ccccc2O)CC1)NC(c1ccccc1)c1ccccc1	-1.6	-56.2*	-19.2	0.2	-5.2
O=c1cc(C(F)(F)F)[nH]c2ccc(OC(F)(F)F)cc12	-8.9	30.5	32.6*	-9.8	5.7
O=C(Nc1nc(-c2cccc([N+](=O)[O-])c2)cs1)C(c1ccccc1)c1ccccc1	-1.4	-52.8*	-2.5	1.6	7.7
Cc1ccc(C(=O)NCC(=O)Nc2ccncc2)cc1	-1.2	0.4	2.6	1.1	2.3
COCCNC(=O)COC(=O)CCc1c[nH]c2ccccc12	8.2	·	·	·	·
CCN(CC)S(=O)(=O)c1ccc(-c2nc(C#N)c(N3CCCCC3)o2)cc1	-11.8	·	·	·	·
Cc1ccc(C(c2nnnn2Cc2cccs2)N2CCN(Cc3ccc4c(c3)OCO4)CC2)cc1 (stereo not given)	-7.7	-53.1*	-22.1	-4.8	0.2
CC1CCN(CCC(=O)Nc2ccc(F)c(F)c2)CC1	-4.2	-50.9*	-20.3	-0.6	-2.7
COC(=O)CN(c1cc(Cl)ccc1OC)S(=O)(=O)c1ccc(C)cc1	-0.8	-15.8	-7.5	2.6	5.2
SMILES	LDHA inh	DRD3 antagonist	D3 ag	PI4K2A block	PI5P4K alpha inh
O=S(CCN1CCc2ccccc2C1)c1ccccc1 (stereo not given)	3.2	·	·	·	·
CC(=O)c1ccc(NC(=O)COC(=O)c2ccccc2Nc2ccccc2)cc1	-7.1	-51.1*	-0.5	-4.6	4.5
Cc1ccc(C(OCCN(C)C)c2cccc(C(F)(F)F)c2)cc1 (stereo not given)	-2.0	-75.6*	-10.6	-1.0	15.8
COc1ccc(CCNC(=O)c2cc(C)nc3c2c(C)nn3-c2ccc(C)cc2)cc1OC	-2.9	·	8.2	0.4	·
COc1ccccc1CNS(=O)(=O)CCNC1CC1	3.3	-3.2	32.1*	-5.8	0.2
CC1CCN(CCCn2c(=S)[nH]c3ccc(N4CCOCC4)cc3c2=O)CC1	2.7	-80.9*	-54.8	2.4	·
Cc1ccc(S(=O)(=O)NCC2CN(S(=O)(=O)c3ccc(C)cc3)c3ccccc3C(=O)N2c2ccc(F)cc2)cc1 (stereo not given)	·	·	·	-3.1	·
COc1ccc(/C=N/Nc2cc(C)nc(-n3nc(C)cc3C)n2)c(OC)c1	4.5	-7.9	-8.1	3.0	-8.5
O=C(NCCN1CCCCC1)Nc1ccccc1	-9.7	-17.1	-24.0	3.3	·
Cc1nn(C)c(C(=O)Nc2sc3c(c2C#N)CCC3)c1Br	5.3	·	·	·	·
COCc1c(C(=O)N2CCN(S(=O)(=O)c3ccccc3Cl)CC2)oc2ccccc12	-5.8	4.7	0.5	-2.7	12.6
O=C1N=c2ccccc2=C1c1c(O)n(-c2cccc(F)c2)[nH]c1=O	13.8	?	-10.7	-18.4	?
O=C(CCC1COc2ccccc2O1)Nc1cccnc1 (stereo not given)	-1.7	24.7	33.2*	2.7	·
CCc1nc2c(OCc3ccc(F)c(F)c3)cccn2c1N(C)C(=O)CC(C)C	0.3	17.7	5.0	-1.5	0.3
O=C(CN1C(=O)/C(=C2/SC(=S)N(CCS(=O)(=O)O)C2=O)c2ccccc21)Nc1cccc(Br)c1	3.7	7.0	11.2	-12.3	-57.1*
CCOc1ccccc1N1CCN(CC(=O)Nc2c(Cl)cccc2Cl)CC1	0.8	·	·	·	·
COC(=O)CN(n1cnnc1)S(=O)(=O)c1ccc(C)cc1	-2.5	-54.4*	0.0	5.5	-0.7
O=C(O)c1cccc(N2C(=O)c3ccc4c5c(ccc(c35)C2=O)C(=O)N(c2cccc(C(=O)O)c2)C4=O)c1	34.9	-106.9*	-37.8	-7.6	-10.3
CC(CNCC1CCCO1)COc1cccc2ccccc12 (stereo not given)	1.0	-21.2	-10.9	12.4	-6.3
Cc1nn(-c2ccccc2)c2nc(-c3ccco3)cc(C(=O)O)c12	-2.0	-51.7*	5.7	-23.3	?
COc1cc(C=Nc2ccc(C)c(I)c2)ccc1OC(C)=O	2.1	·	·	·	·
CCOC(=O)C1=C(C)N(CCCC(=O)O)C(=O)NC1C(CC)CC (stereo not given)	-10.2	0.0	19.8	0.6	-57.6*
COc1ccccc1NC(=O)CSc1nnc(C2CCCCC2)n1-n1cccc1	4.5	·	·	·	·
O=C(/C=C/c1ccc2ccccc2c1)c1ccccc1F	-21.8	·	·	·	·
Cc1ccc2[nH]cc(C(C(=O)O)N3CCN(Cc4ccccn4)CC3)c2c1 (stereo not given)	-3.2	·	·	·	·
SMILES	LDHA inh	DRD3 antagonist	D3 ag	PI4K2A block	PI5P4K alpha inh
CCCCC/C=C\C/C=C\CCCCCCCC(=O)NC(C)c1ccccc1 (stereo not given)	·	·	-0.2	-0.2	·
CCc1ccc(C(=O)CSc2n[nH]c(C)n2)cc1	-2.4	?	3.8	7.9	-56.6*
O=C(CN1CCN(c2ncc(C(F)(F)F)cc2Cl)CC1)N1CCN(c2ncc(C(F)(F)F)cc2Cl)CC1	2.2	-60.7*	0.0	-1.1	12.0
CCCCCCCCCCCCN1[C@@H](CC(=O)OC)c2cc(F)ccc2S1(=O)=O	1.3	30.5	9.3	-0.4	17.3
CCCn1nc(C(=O)Nc2ccccc2OC)c2ccccc2c1=O	-1.5	·	·	·	·
NS(=O)(=O)c1ccc(NC(=S)NC(=O)c2ccco2)cc1	-10.5	?	-10.2	-1.5	-12.4
COc1ccc(C(CNc2ncnc3sc(C)c(C)c23)N(C)C)cc1 (stereo not given)	-6.4	-71.1*	-14.4	-0.9	0.7
CCOC(=O)CC[C@@]1(C(=O)OCC)C[C@@H](CC(=O)NCc2ccc(OC)c(OC)c2)C(=O)N2CCCC=C21	·	·	·	1.7	·
C/C(=N/Nc1ccnc2cc(Cl)ccc12)c1ccc(O)cc1	2.9	-54.1*	-57.1	-11.1	-3.1
